# Data taken from the supplement of paper PMC6522484.
# ± gives the standard deviation of the averaged measurements.
# What was measured:
# DLD1 [1] = assay: cell viability (CellTiter-Glo) relative to plate median (fraction of plate median); higher = more viable cells; settings: 5 µM; treatment time 24 h; reporter: 7TFP
# Procedure, shortened: (§1)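 Cells were seeded in 384-well plates; these were colorectal cancer lines stably transduced with lentiviral 7TFP or TCF4/Wnt firefly luciferase reporters. After 24 h, library compounds went in at a final 5 µM, and exposure lasted 24 h. Parallel plates were then read for firefly luciferase or CellTiterGlo luminescence, each well normalised to its plate median, with two independent replicates averaged.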
# HCT116 = assay: as above; settings: 5 µM; treatment time 24 h; reporter: TCF4/Wnt
# Procedure, shortened: as §1
# SW480 [2] = assay: as above; settings: 5 µM; treatment time 24 h; reporter: 7TFP
# Procedure, shortened: as §1
# DLD1 [3] = assay: TCF/Wnt firefly luciferase reporter signal relative to plate median (fraction of plate median); higher = higher Wnt reporter signal; settings: 5 µM; treatment time 24 h; reporter: 7TFP
# Procedure, shortened: as §1
# SW480 [4] = assay: as above; settings: 5 µM; treatment time 24 h; reporter: 7TFP
# Procedure, shortened: as §1
Compound,cell viability (DLD1 [1]),cell viability (HCT116),cell viability (SW480 [2]),TCF/Wnt firefly luciferase reporter signal (DLD1 [3]),TCF/Wnt firefly luciferase reporter signal (SW480 [4])
CNCC[C@@H](Oc1ccccc1C)c1ccccc1,0.949 ± 0.073,0.941 ± 0.043,0.969 ± 0.021,1.02 ± 0.014,1.08 ± 0.042
CC1CCc2cc(F)cc3c(=O)c(C(=O)O)cn1c23 (stereo not given),1.05 ± 0.071,1.05 ± 0.15,0.972 ± 0.013,0.953 ± 0.039,1.07 ± 0.014
O=C(O)C1CC([C@@H]2CCCCN2)CN2CCCCC12 (stereo not given in full),1.03 ± 0.11,1.03 ± 0.17,0.981 ± 0.015,1.07 ± 0.064,1 ± 0.064
CC(=O)OCC(OC(C)=O)C(OC(C)=O)C(OC(C)=O)C(OC(C)=O)C(COC(C)=O)OC(C)=O (stereo not given),1.06 ± 0.071,1 ± 0.066,1.045 ± 0.0071,0.987 ± 0.047,0.96 ± 0.037
COC(=O)[C@@H]1OC(=O)C2OC23[C@@]1(C)CCC1[C@]2(C)C(C[C@@H](O)[C@]13C)C(C)(C)[C@H](OC(C)=O)C[C@@H]2OC(C)=O (stereo not given in full),1.01 ± 0.091,1.01 ± 0.014,1.01 ± 0.035,1.1 ± 0.042,1 ± 0.11
CC1(O)CC2C(CC1O)C2(C)C (stereo not given),0.946 ± 0.051,0.998 ± 0.06,0.953 ± 0.011,0.91 ± 0.12,0.848 ± 0.16
CCOC(=O)[C@H](CCc1ccccc1)N[C@H]1CCc2ccccc2N(CC(=O)O)C1=O,0.871 ± 0.1,0.899 ± 0.068,1.02 ± 0.067,1.045 ± 0.0071,1.01
COC(=O)C[C@H]1C(C)(C)[C@@H](O)[C@@H]2CC3=C4C=C(OC)O[C@@H](c5ccoc5)[C@]4(C)CCC3[C@@]1(C)C2=O (stereo partly drawn) [3-DEOXO-3beta-HYDROXYMEXICANOLIDE 16-ENOL ETHER],0.931 ± 0.11,0.91 ± 0.036,0.919 ± 0.018,0.946 ± 0.07,0.921 ± 0.064
COC(=O)[C@H]1[C@H]2C[C@H]3c4[nH]c5cc(OC)ccc5c4CCN3C[C@H]2C[C@@H](OC(=O)c2cc(OC)c(OC)c(OC)c2)[C@@H]1OC,0.96 ± 0.057,1 ± 0.11,0.905 ± 0.011,1.18,0.9565 ± 0.0021
CCCCCCCC/C=C/CCCCCCCCOP(=O)([O-])OCC[N+](C)(C)C,0.984 ± 0.052,0.886 ± 0.2,1.02 ± 0.03,0.986 ± 0.034,0.982 ± 0.018
O=C(O)CCCN1C(=O)c2cccc3cccc(c23)C1=O,0.994 ± 0.08,1.04 ± 0.035,0.995 ± 0.05,0.96 ± 0.011,0.957 ± 0.047
C=CC(C)(O)CCC=C(C)CCC=C(C)C (mixture of isomers),1.09,0.977 ± 0.075,0.94 ± 0.0028,0.8335 ± 0.00071,0.851 ± 0.15
C[N+](C)(C)CCOC(N)=O,0.994 ± 0.023,1.15 ± 0.057,0.9925 ± 0.0078,1.13 ± 0.14,0.847 ± 0.064
CC(=O)Oc1cc2c(c(C)c1OC(C)=O)CC=C1[C@@]2(C)CC[C@@]2(C)C3C[C@](C)(C(=O)O)CC[C@]3(C)CC[C@]12C (stereo not given in full),0.903 ± 0.12,0.958 ± 0.16,0.953 ± 0.081,0.869 ± 0.064,0.898 ± 0.12
O=C(CNC(=O)c1ccc(Cl)cc1)NO,0.978 ± 0.025,1 ± 0.041,0.931 ± 0.026,1.03 ± 0.048,1.13 ± 0.028
C[C@@H]1O[C@@H](O[C@H]2[C@H](O[C@H]3CC[C@@]4(C)[C@@H](CC[C@]5(C)[C@@H]4CC=C4[C@@H]6CC(C)(C)CC[C@]6(C(=O)O)CC[C@]45C)[C@]3(C)CO)OC[C@H](O)[C@@H]2O)[C@H](O)[C@H](O)[C@H]1O,1.04 ± 0.062,1.05 ± 0.1,1.03 ± 0.098,1.04 ± 0.014,1.06 ± 0.064
CCC(=O)O[C@H]1[C@H](O[C@@H]2[C@@H](C)[C@H](O[C@H]3C[C@@](C)(OC)[C@@H](O)[C@H](C)O3)[C@@H](C)C(=O)O[C@H](CC)[C@@](C)(O)[C@H](O)[C@@H](C)C(=O)[C@H](C)C[C@@]2(C)O)O[C@H](C)C[C@@H]1N(C)C,0.989 ± 0.058,0.93 ± 0.011,1.01 ± 0.016,0.9955 ± 0.0064,1.11 ± 0.014
C=CC(C)(O)CCC1C(=C)CC(O)C2C(C)(C)CCCC12C (stereo not given),0.995 ± 0.0071,0.865 ± 0.1,0.996 ± 0.0057,0.922 ± 0.15,0.927 ± 0.1
C=C(C)[C@@H]1C[C@H](O)[C@]2(C(=O)O[C@@H]3O[C@H](CO[C@@H]4O[C@H](CO)[C@@H](O[C@@H]5O[C@@H](C)[C@H](O)[C@@H](O)[C@H]5O)[C@H](O)[C@H]4O)[C@@H](O)[C@H](O)[C@H]3O)CC[C@]3(C)[C@H](C[C@H]4OC(=O)C[C@@H](O)[C@]5(C)[C@@H]4[C@@]3(C)CC[C@H]5C(=C)C)[C@@H]12 [22alpha-hydroxychiisanoside (4)],0.87 ± 0.055,0.878 ± 0.06,0.937 ± 0.033,0.803 ± 0.0042,0.951 ± 0.029
C#C[C@]1(O)CC[C@H]2[C@@H]3CCc4cc(OC)ccc4[C@H]3CC[C@@]21C,0.952 ± 0.011,1.02 ± 0.021,0.986 ± 0.0085,0.981 ± 0.15,0.944 ± 0.059
CC=CC1=C(C(=O)O)N2C(=O)[C@@H](NC(=O)[C@H](N)c3ccc(O)cc3)[C@H]2SC1,0.992 ± 0.012,1.03 ± 0.06,0.983 ± 0.039,1.09 ± 0.099,1.17 ± 0.064
C=CCc1ccc(OC(=O)c2ccccc2)c(OC)c1,1.02 ± 0.14,1.07 ± 0.05,1.02 ± 0.063,1.22 ± 0.014,1 ± 0.14
CC(=O)N1CCN(c2ccc(OCC3COC(Cn4ccnc4)(c4ccc(Cl)cc4Cl)O3)cc2)CC1 (stereo not given),0.997 ± 0.033,0.9685 ± 0.005,0.901 ± 0.012,1.05 ± 0.05,1.01 ± 0.061
CCN(CC)C(=S)SSC(=S)N(CC)CC,0.764 ± 0.14,0.504 ± 0.17,0.938 ± 0.12,1.02 ± 0.41,0.842 ± 0.043
NC(=O)c1ccc[n+]([C@@H]2O[C@H](COP(=O)([O-])OP(=O)(O)OC[C@H]3O[C@@H](n4cnc5c(N)ncnc54)[C@H](O)[C@@H]3O)[C@@H](O)[C@H]2O)c1,0.955 ± 0.11,0.956 ± 0.09,0.942 ± 0.027,1.1 ± 0.057,1.24 ± 0.071
O=C(c1ccc(OCCN2CCCCC2)cc1)c1c(-c2ccc(O)cc2)sc2cc(O)ccc12,0.933,1.01 ± 0.1,0.938 ± 0.066,0.879 ± 0.0042,0.926 ± 0.078
CC1(C)CC[C@]2(C)CC[C@]3(C)C(=CC[C@@H]4[C@@]5(C)CC[C@H](O)C(C)(C)[C@@H]5CC[C@]43C)[C@@H]2C1 [beta-AMYRIN],1.01 ± 0.073,0.962 ± 0.016,0.994 ± 0.093,0.913 ± 0.016,0.9235 ± 0.0021
